Inconclusive results are not listed. Unmarked numbers belong to inactive results. Active and inactive are the calls of the source. Calls follow the shape of the dose curve; as a rule, active = well fitted inhibition curve with a large enough effect; inconclusive = small, poorly fitted or top-dose-only effect; inactive = flat fitted curve, though single readings scatter.
Assay: CHOP2 Reporter Counterscreen Assay for Inhibitors of Ubiquitin-specific Protease USP2a;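 also: activated enterokinase alone at 50 pM in a cell-free format rather than USP2a or CHOP2; nearly all actives have a fitted effect of over 55% in size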
Conditions: purified enterokinase, fluorogenic substrate, 485/531 nm; series mostly up to 38.3 µM; activity change, negative = inhibition: at the top concentration
How it was run: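 Cell-free counterscreen with pre-activated enterokinase alone (50 pM final) in 20mM Tris-HCl pH 8.0, 2mM CaCl2, 2mM beta-mercaptoethanol, 0.05% CHAPS; compound preincubation 30 min RT, reporter substrate 25nM final, fluorescence read after 10 min (Ex 485/Em 531).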
% is scaled to controls: 0 for no effect and ±100 for the full control effect; potency is read from the fitted curve at half-maximal effect.

Compound	activity change, negative = inhibition [%]	Potency
O=C(O)C1CCN1C1CCCCC1 (stereo not given)	-1.7	–
CCc1cc2cccc(C)c2nc1SCC(=O)N1CCN(C(=O)c2ccco2)CC1	-3.06	–
NC(=O)CC(NC(=O)Cc1ccc(Br)cc1)c1ccc(N2CCC(Cc3ccccc3)CC2)c([N+](=O)[O-])c1 (stereo not given)	2.37	–
COc1ccc(OCC(=O)NCCNC(=O)c2cccnc2)cc1	3.16	–
O=C(Nc1ccc(N2CCCC2)cc1)c1cccc(-c2cc3ccccc3oc2=O)c1	-5.21	–
Cn1nc(CC(=O)NCc2ccc(F)cc2)c2ccccc2c1=O	3.02	–
Cc1nn(C)cc1CNC(=O)c1ccc(Br)o1	-1.24	–
CC1CCN(CC(O)COc2cccc(F)c2)CC1 (stereo not given)	-2	–
Nc1cc(N)nc(SCC(=O)N2CCCCC2)n1	2.35	–
O=C(NC1CCCC1)C1C2C=CC(C2)C1C(=O)N1CCOCC1 (stereo not given)	4.28	–
Cc1ccc(NC(=O)c2cc(-c3ccco3)nc3ccccc23)cc1S(=O)(=O)N1CCOCC1	–	7.08 µM (active)
CCCCNc1nc2ccccc2nc1NS(=O)(=O)c1cccs1	3.62	–
O=C(Cn1cnc2sc(-c3ccccc3)cc2c1=O)NCc1ccco1	–	10 µM (active)
Cc1ccc(NC(=O)CS(=O)CC(=O)Nc2ccc(N3CCOCC3)cc2)cc1Cl (stereo not given)	-25.4	–
COc1cc(NC(=O)COC(=O)CSc2ccccc2F)c(C)cc1[N+](=O)[O-]	-22.9	–
S=c1[nH]nc(-c2cc(-c3ccco3)[nH]n2)n1-c1cccc2ccccc12	-21.8	–
O=C(Nc1ccncc1)c1ccc(S(=O)(=O)Nc2ccccc2)cc1	–	3.55 µM (active)
CC(C)c1ccc(CCNC(=O)c2ccc([N+](=O)[O-])cc2)cc1	0.268	–
CC1CCCC(NC(=O)C2N(CCCN3CCCC3)C(=O)C3C(C(=O)Nc4ccc(Cl)cc4)C4C=CC32O4)C1C (stereo not given)	-2.85	–
O=C(Nc1nc(-c2ccco2)c(-c2ccco2)s1)C1CC(=O)N(c2ccc3c(c2)OCCO3)C1 (stereo not given)	–	4.47 µM (active)

Compound	activity change, negative = inhibition [%]	Potency
O=C(Nc1ncccc1Cl)c1cccc(F)c1	4.25	–
CCO[C@H]1OC(C(=O)N2CCCCCCC2)=C[C@@H](c2ccc(C(F)(F)F)cc2)[C@@H]1CCCO	-1.04	–
CC1CCCC(N2CCN(C(=O)c3cccc(F)c3)CC2)C1 (stereo not given)	-19	–
COc1ccc(NC(=O)CSc2nc(O)cc(=O)n2-c2ccc(OC)cc2)cc1	-6.78	–
C[C@](N)(Cc1ccc(O)c(O)c1)C(=O)O	-9.19	–
C=C(C)COc1ccc(-c2[nH]ncc2Oc2ccccc2OCC)c(O)c1	4.58	–
Nc1c(C(=O)NCC2CCCO2)sc2nc3c(c(-c4ccco4)c12)CC/C3=C\c1ccco1 (stereo not given)	–	3.16 µM (active)
CCN(CC)S(=O)(=O)c1ccc(Cl)c(NC(=O)COC(=O)c2c(C)noc2C)c1	0.267	–
CCOC(=O)N1CCN(CC(=O)n2c(C)c(C)c3ccccc32)CC1	-16.2	–
Cc1cccc(NC(=S)NCc2ccc3c(c2)cc(C)n3C)c1C	2.98	–
C/C(Cn1nnc2ccccc21)=N\OC(=O)c1ccccc1C	3.79	–
C#CCOCCOCCOCCNc1nc(N2CCN(C(=O)CCCCCCCCCCNC(=O)Cn3cc(C[C@@H](C)O)nn3)CC2)nc(N2CCN(C(=O)CCCCCCCCCCNC(=O)[C@@H]([C@H](C)CC)n3cc(CCCCCN)nn3)CC2)n1	–	5.62 µM (active)
Cc1ccc(CNC(=O)CCNS(=O)(=O)c2ccc(C)cc2)cc1	2.86	–
COCc1cc(C)nc(SCC[N+](C)(C)CC(=O)Nc2cccc(C(F)(F)F)c2)c1C#N	-16.9	–
CCOC(=O)N1CCN(C(=O)CN(c2cccc(C)c2)S(=O)(=O)c2ccccc2)CC1	1.95	–
CC(C(=O)Nc1ccc(C(=O)O)c(O)c1)N1C(=O)/C(=C\c2ccco2)SC1=S (stereo not given)	–	7.94 µM (active)
CC(=O)c1ccc(NC(=O)CC(NCCC2=CCCCC2)C(=O)O)cc1 (stereo not given)	2.06	–
Cc1ccc(N2CN=c3s/c(=C\c4cccnc4)c(=O)n3C2)cc1	3.22	–
CC(C)N(C(=O)c1sc2cc([N+](=O)[O-])ccc2c1Cl)C(C)C	11	–
CC12CN3CC(C)(CN(C1)C3c1ccc(Cl)cc1Cl)C2O (stereo not given)	2.93	–
